PubChem BioAssay AID504697 (The Scripps Research Institute Molecular Screening Center, 2011)
Unmarked numbers belong to inactive results. Activity calls are given as the source filed them.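 How the source made its calls: active means EC50 at or below 10 µM; inactive means EC50 above 10 µM.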

Assay: fluorescence interference artefacts, compound only, dose response, artefact control for cardiac thin filament activator project, biochemical, no RTF in test wells (AID 504697);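 further: emission near 535 nm under roughly 485 nm excitation as for IANBD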
Conditions: compound-only fluorescence in RTF assay buffer with Ca2+ (no RTF in test wells), artifact counterscreen

SMILES	EC50
CCc1ccc(C(=O)NNC(=O)c2cccc(N3C(=O)CCC3=O)c2)cc1	> 71.5 µM
COc1ccccc1-c1nnc(SCc2nc3ccccc3s2)n1C	> 71.5 µM
COc1ccc2nc(C)c3cc(C)oc3c2c1	> 71.4 µM
COc1ccc(/C=C/C(=O)NC(=S)Nc2ccc(C(=O)O)cc2)cc1	> 71.5 µM
O=C(/C=C/c1cn(CC(O)CN2CCCCC2)c2ccccc12)c1cccs1 (stereo unspecified)	34.6 µM
Cn1cnnc1Sc1nc2ccccc2nc1NS(=O)(=O)c1ccccc1	> 71.5 µM
O=C(c1ccc(COc2ccccc2Br)o1)N1N=C(C(F)F)CC1(O)C(F)F (stereo unspecified)	> 71.5 µM
C=CCN1C(=O)c2ccccc2NC1c1cc(Br)cs1 (stereo unspecified)	> 71.5 µM
c1ccc(Cn2c(-c3ccccc3)nc3nc4ccccc4nc32)cc1	> 71.5 µM
Cc1ccc(C(=O)Nc2ccc3c(c2)ncn3C)cc1	> 71.4 µM
COc1ccc(-c2nn(-c3ccccc3)cc2/C=N/NC(N)=S)cc1OC	> 71.5 µM
CCc1ccc2c(COC(=O)CNS(=O)(=O)c3ccc(NC(C)=O)cc3)cc(=O)oc2c1	> 71.5 µM
CCN(CC)c1ccc(/C=c2\sc3nc4ccccc4n3c2=O)c(O)c1	14.4 µM
CNc1ccccc1C(C)(C)c1cc(C)[nH]n1	> 71.5 µM
COc1ccccc1N1CCN(c2ccc([N+](=O)[O-])cc2Cl)CC1	> 71.5 µM
O=C(O)c1ccc(NC(=S)NC(=O)c2ccc(-c3ccccc3)cc2)cc1	> 71.5 µM
COc1ccc(C(=O)Nn2cnc3scc(-c4cccs4)c3c2=O)c(O)c1	> 71.5 µM
Cc1cccc(/C=N/NC(=O)C(C)Nc2cccc3ccccc23)n1 (stereo unspecified)	26.9 µM

SMILES	EC50
CCN(CC)c1ccc(/C=C2\C(=O)c3ccc(C(=O)O)cc3C2=O)cc1	1.04 µM (active)
Cn1cc(/C=C2\SC(=S)N(NC(=O)c3ccccc3)C2=O)c2ccccc21	9.01 µM (active)
O=C(C1=C(O)C(=O)N(CCN2CCOCC2)C1c1ccc([N+](=O)[O-])cc1)c1cccs1 (stereo unspecified)	> 71.4 µM
COc1ccc2ccccc2c1C(O)c1nccn1C (stereo unspecified)	10.7 µM
Cc1cc(/C=C2\SC(=S)N(C)C2=O)c(C)n1-c1ccccc1O	15.7 µM
Cc1cc(S(=O)(=O)N2CCCC(C(=O)Nc3ccc(C(=O)O)cc3)C2)ccc1Cl (stereo unspecified)	> 71.5 µM
CCOC(=O)/C(=C\c1c[nH]c2ccccc12)NC(C)=O	> 71.4 µM
CCC(C(=O)O)N1C(=O)/C(=C/c2cccn2C)SC1=S (stereo unspecified)	35.3 µM
CNC(=O)N(O)C1N(C)C(=O)N(CC(=O)OC)C1(C)C (stereo unspecified)	> 71.5 µM
N#Cc1ccc(S(=O)(=O)NC2CCCCNC2=O)cc1 (stereo unspecified)	> 71.4 µM
COc1cc(C(=O)Oc2ccccc2/C=N/NC(=O)c2ccc(Cl)cc2)cc(OC)c1OC	> 71.5 µM
CCOc1cc(/C=C2\N=C(SC(C)C(N)=O)N(c3ccc(OC(F)F)cc3)C2=O)ccc1O (stereo unspecified)	23.3 µM
Cc1ccc(-c2ccc(OC(=O)c3ccc(=O)[nH]c3)c(C)c2)cc1	> 71.5 µM
COc1cc(CCCN2C(=S)NC[C@@H]2CC2CCCCC2)cc(OC)c1OC	> 71.5 µM
Fc1ccc(CNC(=S)NCc2ccc(F)cc2)cc1	> 71.5 µM
CN1CCC2(CC1)C1CN(C)CC=C1C(C#N)=C(N)C2(C#N)C#N (stereo unspecified)	23.5 µM
COc1ccc(OC)c(/C=C2\N=C(c3ccccc3)OC2=O)c1	1.71 µM (active)
Cc1ccc(C)c(N2CCN(C(=O)CN3C(=S)NC(C)(C)CC3C)CC2)c1 (stereo unspecified)	> 71.5 µM
